What all share (test): MAPPIT interaction score (arbitrary units); higher = stronger binary interaction signal, active = hit call of the paper
The target of one assay is Arc2. To be noted: MAPPIT configuration: N-N; pair source set: screen_1. How it is done:
(§1)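 MAPPIT in HEK293T cells: Drosophila bait and prey ORFs (from the FlyBi ORF collection) were co-transfected in quadruplicate, with two wells stimulated by erythropoietin. Interaction-dependent JAK-STAT activation was read out with a STAT-responsive firefly luciferase reporter. Positive calls use the 99th percentile of random reference set (RRS) scores within each batch […]. Batches Dvs01 and Dvs02 used the N-N configuration and Dvs04 the N-C configuration. Pairs come from FlyBi screens, CuraGen, DPiM, Finley Y2H, Lit-BM-16, Lit-BS-16 and RRS.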

The target of another assay is ATPsyndelta. To be noted: MAPPIT configuration: N-C; pair source set: screen_4. How it is done: as §1
A further assay addresses CG15572. Conditions: MAPPIT configuration: N-C; pair source set: screen_4. How it is done: as §1
The target in the next assay is CG42659. Conditions: MAPPIT configuration: N-C; pair source set: screen_3. How it is done: as §1
The target of a further assay is Polr3E. To be noted: MAPPIT configuration: N-C; pair source set: screen_4. How it is done: as §1
The next assay has as its target Adar. To be noted: MAPPIT configuration: N-N; pair source set: RRS. How it is done: as §1
The target of a further assay is ArfGAP3. To be noted: MAPPIT configuration: N-N; pair source set: Curagen_high_conf. On the procedure: as §1
A further assay has as its target Ald1. To be noted: pair source set: Lit-BM-16. On the procedure:
as §1

For another assay, the target named is ATPsyngamma. Conditions: MAPPIT configuration: N-N; pair source set: DPIM. How it is done: as §1
The next assay concerns the target Act57B. Conditions: MAPPIT configuration: N-N; pair source set: screen_1. How it is done: as §1
Another assay deals with ATPsynF. To be noted: MAPPIT configuration: N-N; pair source set: DPIM. On the procedure: as §1
In another assay the target is Acp1. Conditions: pair source set: RRS. How it is done:
as §1

Unmarked numbers belong to inactive results.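 The calls were made as follows: active = MAPPIT score above the 99th percentile of random reference set scores in the same batch; inactive = at or below it.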
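Also: HEK293T cells with Epo stimulation, STAT-responsive firefly luciferase reporter, fold induction versus unstimulated cells divided by the larger fold induction of two negative controls lacking either bait or prey.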

B1: Arc2 (protein)
chain: MTQMSDEQFRIFIETIKSLGPIKEEPPSKGSFSNCTVRFSGQRDHDAVDEFINAVETYKEVEGISDKDALKGLPLLFKSIAVVWWKGVRRDAKTWSDALQLLRDHFSPTKPSYQIYMEIFETKQSYDEVIDSFICKQRALLAKLPEGRHDEETELDFIYGLMQPKYRESIPRHEVKTFRELLDRGRTVERTRH
As to B1, in the assay with Arc2, the MAPPIT interaction score was 6.05 (active).

B2: Crk (protein)
chain: MDTFDVSDRNSWYFGPMSRQDATEVLMNERERGVFLVRDSNSIAGDYVLCVREDTKVSNYIINKVQQQDQIVYRIGDQSFDNLPKLLTFYTLHYLDTTPLKRPACRRVEKVIGKFDFVGSDQDDLPFQRGEVLTIVRKDEDQWWTARNSSGKIGQIPVPYIQQYDDYMDEDAIDKNEPSISGSSNVFESTLKRTDLNRKLPAYARVKQSRVPNAYDKTALKLEIGDIIKVTKTNINGQWEGELNGKNGHFPFTHVEFVDDCDLSKNSTEIC
As to B2, the MAPPIT interaction score is 2.72 in the assay with ATPsyndelta, 0.475 with CG15572, 0.17 in the assay with CG42659 and 2.44 with Polr3E.

B3: GstZ2 (protein)
chain: MSTNLCPNASSSDIQPILYSYWRSSCSWRVRIAMNLKEIPYDIKPISLIKSGGEQHCNEYREVNPMEQVPALQIDGHTLIESVAIMHYLEETRPQRPLLPQDVHKRAKVREIVEIICSGIQPLQNLIVLIHVGEEKKKEWAQHWITRGFRAVEKALSTSAGKYCVGDEISMADCCLVPQVFNARRFHVDLRPYPIILRIDRELESNPAFRAAHPSNQPDCPPELPNK
For the molecule B3, the MAPPIT interaction score with Adar is 0.0763.

B4: CG16894 (protein)
chain: MWYSTVRNPSIALIKQGYHILAEYNLVKEELKNIYAIPSYACGLHWFGVIFVHSGIYAGSVFRFSILLPENFPADISLPTVVFSTEVLHPHICPQNKTLDLAHFLNEWRKDEHHIWHVLRYIQAIFADPEGSICTGQSSSGDLVIMDEVRNMNALNMLAKSRPEYIKRVQEQAILSRNLIYDRPPTEDPHYIIVEPYCAERHLKFMDQLKSPCWKEATSMDCSQPSEYLGHIDSSRQLDEEEANQVEKLHRGRIPEHQREESEVSL
For B4, the MAPPIT interaction score with ArfGAP3 is 0.483.

B5: Ald1 (protein)
chain: MTTYFNYPSKELQDELREIAQKIVAPGKGILAADESGPTMGKRLQDIGVENTEDNRRAYRQLLFSTDPKLAENISGVILFHETLYQKADDGTPFAEILKKKGIILGIKVDKGVVPLFGSEDEVTTQGLDDLAARCAQYKKDGCDFAKWRCVLKIGKNTPSYQSILENANVLARYASICQSQRIVPIVEPEVLPDGDHDLDRAQKVTETVLAAVYKALSDHHVYLEGTLLKPNMVTAGQSAKKNTPEEIALATVQALRRTVPAAVTGVTFLSGGQSEEEATVNLSAINNVPLIRPWALTFSYGRALQASVLRAWAGKKENIAAGQNELLKRAKANGDAAQGKYVAGSAGAGSGSLFVANHAY
Regarding B5, the MAPPIT interaction score with Ald1 (MAPPIT configuration: N-C) was 1.2; in the assay with Ald1 (MAPPIT configuration: N-N), 4.7 (active).

B6: CycA (protein)
chain: MASFQIHQDMSNKENPGIKIPAGVKNTKQPLAVIGGKAEKNALAPRANFAVLNGNNNVPRPAGKVQVFRDVRNLNVDENVEYGAKKSNVVPVVEQFKTFSVYEDNNDTQVAPSGKSLASLVDKENHDVKFGAGQKELVDYDLDSTPMSVTDVQSPMSVDRSILGVIQSSDISVGTETGVSPTGRVKELPPRNDRQRFLEVVQYQMDILEYFRESEKKHRPKPLYMRRQKDISHNMRSILIDWLVEVSEEYKLDTETLYLSVFYLDRFLSQMAVVRSKLQLVGTAAMYIAAKYEEIYPPEVGEFVFLTDDSYTKAQVLRMEQVILKILSFDLCTPTAYVFINTYAVLCDMPEKLKYMTLYISELSLMEGETYLQYLPSLMSSASVALARHILGMEMWTPRLEEITTYKLEDLKTVVLHLCHTHKTAKELNTQAMREKYNRDTYKKVAMMESVEMSKDDFDQLCEAYNCKQKEDEHQQPDINTKSNVNLFYKF
As for B6, the MAPPIT interaction score with ATPsyngamma is 1.52.

B7: CG12206 (protein)
chain: MAAITSNVSRLEPMRGISIIIESPEVATATPPPATTTATAEAEAATKQVAPTAKSNSNTEMSLKSQAAGMLLAFGDTAATAKDNLETSYDTAAKSTAAPETNKIYPQLLLRIGGEIAGATASAEAAASAATAAAATATSPTIISCNGEIAASQAAATAADTAATLQHNNTVKIQIESQGQQRTLGKQISVVKLNEGVEEMQQHMCYLVDTSGQYSPCETLDSGTGSDLENHPQQQQQPQQVRSPQLELHLQTTRLMVNEEADHKHSPLETPSPVPKRAYSLTDDSEECDESSNSSLSCDSLHSGGLLPTTLLRDIRFRERASGPLVTKINGRPLQFETDGYYTFHVREHENFRSFGSNSSTEYEAQHFTDEQPGEDFVGFRDIRTAGKLAGNSTIKSAKGTVRGVKNRVRNGVATFLQLQQPNVKNYMEKDVGKVVLYTTSMGIIRDTYAKCANVKKILRTLLIKFEERDIFMSVEYQQEMRERMQDETIRVPQLFVEGQLIGDANIVERLNESGELRQLLRPYKSIATAYTCQTCGGYRMLPCPACNGSKKSMHRNHFTAEFVALKCMNCDEVGLIKCPNC
Turning to B7, the MAPPIT interaction score in the assay with Act57B was 1.77.

B8: ATPsynCF6 (protein)
chain: MLSQSLLSGMRVLRTEARRNFGIVAPALNKASDPIQQLFLDKVREYKQKSAGGKLVDSNPDIERELKTELDRVAKQFGSDGKTDMLKFPEFQFPDVKVDPITQAPQ
Regarding B8, the MAPPIT interaction score with ATPsynF was -0.221.

B9: spir (protein)
chain: MTEHQAEEQADTPPTKVKATPTPTPSGKFKDAKEDAFLSTSPDSANGDAQHKLPADQLAMSSSAHPQQAGQARPLILQAFHRCSSPEQCVTLHDILDSFKAPLSEDQAWALIHQFAGLYHQVAVQAHTCAADYEAALPTGFELHFHRDGSVHFSGPDQLTPKEQLQQEQIPLPPQHDVIVDQPDHSASSSGDSSVINRAFDNSNHHHHHQHHHPPLVVSHRKIISELAEIVYTALDYNLPEDEECQVSQELENLFNFMTADETDDDCIDEGIDEGDKRWDDESEEERNDTKELEHIIETCRNHIKTTLPENHYRAVCRALVTETIELRVFLQQVLNNEAGAEKLIKASESSATTQQELAKLGFNDWARFWVQVIDELRRGVRLKKSNHERTPIEYELTPYEILMGDIRAKKYQLRKVMVNGDIPPRVKKDAHAMILEFIRSRPPLKKASDRQLGPPRMCEPSPREQLMESIRKGKELKQITPPEAPTLRERVLPSANSTLSRSRQRLIKVDFSKFQDDDLFYDENSISSSHSTAATHQHHPHFAEMHRCSQPKMPPYPFGGYMVPSQARQDCRETASLMRPRRTMEPAKQVPPPEEPSFTKDEYHKFYDTALESYDLATQCESRRASLRRHTIVGCQSNLDETHSMPPTRPESRQSDDVSKETPKRSPAEQTHPSDEGSSTSSLGPWNKSFMDKQTWMERGDDRLSVTLAEIVHIRSVMTKAELEGLPMDVRVKEDVEKRRVCFLCLRTRFSFFGPWGIQCKLCQRTVCAKCYTKMRIPSEHFRNVPLVLISPSLLSSPASSSTPSPSHHAQQAHSSSTGNIMDDQFPKSLIERLLRSESDRKTRSTVGSAPSSPKHQRSNMSTPGISVGPGASSSSAAATGQAVEALHDQATMSSSYSAAMRPSGVHQQQKQHYNNAMSRSMEGPRSLPVHSPAYRPLSNNSTLERKSRFSRGFNLFSSGSHLAQTQEQKENLRGEQVTVCNDCQGLVNEITSSVKQKRSSARNRTIQNLTLDLTPVWK
Take B9: the results for the MAPPIT interaction score with Acp1 (MAPPIT configuration: N-C) and with Acp1 (MAPPIT configuration: N-N) were -0.762 and 0.149, respectively.

The values above are taken from the supplement of paper PMC10105736.
